Common to all, as to test: DAPPL (digital affinity profiling via proximity ligation, sequencing); 10 mM Tris-HCl pH 7.5, 50 mM NaCl, 1 mM DTT, 4% glycerol, room temperature, 30 min; GST-TFs on glutathione beads, 16-mer random dsDNA library, 0.1% formaldehyde crosslink after washing; high values mean tight binding
Details in all cases: protein: recombinant; tags: N-terminal GST; dsDNA, one strand shown

The target in test [1] is SPI1 (Homo sapiens, UniProt P17947 1-270). The procedure, abridged: (§1)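 The binding signal reported is, for every hexamer, its read frequency for a factor over its read frequency for the tag-only sample. Reads came from pools of yeast-expressed, GST-fused human transcription factors on glutathione beads, barcoded with DNA and mixed with that sample, which were incubated with 200 nmole of a random double-stranded 16-mer DNA library in Tris/NaCl/DTT/glycerol buffer at room temperature for 30 min. After washing, the pools were crosslinked with 0.1% formaldehyde, proximity-ligated with BsaI/T4 ligase for 1 h at 37 °C, PCR-amplified and sequenced on an Illumina NextSeq500.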

Test [2] addresses CRX (Homo sapiens, UniProt O43186 1-299). The procedure, abridged:
as §1

Test [3] addresses T1, ETS2 (Homo sapiens, UniProt P15036 1-469).
T1 sequence: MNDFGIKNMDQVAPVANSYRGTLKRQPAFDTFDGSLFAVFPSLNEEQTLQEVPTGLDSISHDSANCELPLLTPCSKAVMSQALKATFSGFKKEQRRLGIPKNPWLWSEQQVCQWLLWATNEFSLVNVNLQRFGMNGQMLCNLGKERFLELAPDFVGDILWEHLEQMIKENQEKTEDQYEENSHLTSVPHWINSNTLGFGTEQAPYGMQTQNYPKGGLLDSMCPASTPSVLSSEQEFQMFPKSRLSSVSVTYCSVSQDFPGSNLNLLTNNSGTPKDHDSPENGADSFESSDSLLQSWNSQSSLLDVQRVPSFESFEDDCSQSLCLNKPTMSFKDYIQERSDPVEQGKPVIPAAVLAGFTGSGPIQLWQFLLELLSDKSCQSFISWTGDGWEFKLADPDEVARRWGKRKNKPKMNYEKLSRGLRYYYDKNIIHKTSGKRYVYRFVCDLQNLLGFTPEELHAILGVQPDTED
The procedure, abridged:
as §1

For test [4], the target named is T2, SPDEF (Homo sapiens, UniProt O95238 1-335).
T2 sequence: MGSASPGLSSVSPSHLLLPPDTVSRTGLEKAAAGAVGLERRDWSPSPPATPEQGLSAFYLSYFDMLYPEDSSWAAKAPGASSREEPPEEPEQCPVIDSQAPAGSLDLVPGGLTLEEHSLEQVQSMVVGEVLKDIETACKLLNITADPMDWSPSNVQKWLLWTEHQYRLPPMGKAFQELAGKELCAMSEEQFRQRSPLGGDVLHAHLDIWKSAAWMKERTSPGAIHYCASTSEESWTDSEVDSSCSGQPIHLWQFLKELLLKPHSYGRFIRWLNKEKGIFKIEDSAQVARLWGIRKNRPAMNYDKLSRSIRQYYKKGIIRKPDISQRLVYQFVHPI
The method in brief: as §1

Test [5] deals with T3, FEV (Homo sapiens, UniProt Q99581 1-238).
T3 sequence: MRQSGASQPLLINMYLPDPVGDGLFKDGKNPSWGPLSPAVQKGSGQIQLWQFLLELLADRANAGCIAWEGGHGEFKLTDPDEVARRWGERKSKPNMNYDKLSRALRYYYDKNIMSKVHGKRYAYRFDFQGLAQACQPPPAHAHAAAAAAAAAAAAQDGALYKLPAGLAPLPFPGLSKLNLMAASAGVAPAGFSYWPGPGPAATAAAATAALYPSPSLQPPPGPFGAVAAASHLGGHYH
The procedure, abridged: as §1

Test [6] concerns the target T4, ELF5 (Homo sapiens, UniProt Q9UKW6-2 1-255).
T4 sequence: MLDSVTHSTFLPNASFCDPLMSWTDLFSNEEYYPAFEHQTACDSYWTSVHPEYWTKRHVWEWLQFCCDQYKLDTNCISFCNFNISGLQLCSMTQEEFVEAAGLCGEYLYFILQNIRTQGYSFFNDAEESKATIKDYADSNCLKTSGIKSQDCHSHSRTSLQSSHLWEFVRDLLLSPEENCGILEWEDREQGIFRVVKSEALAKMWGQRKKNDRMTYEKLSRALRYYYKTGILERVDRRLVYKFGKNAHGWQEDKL
The method in brief: as §1

We go through 30 sequences from article PMC7862700, “An all-to-all approach to the identification of sequence-specific readers for epigenetic DNA modifications on cytosine”.

Chain of CRX (O43186 whole entry): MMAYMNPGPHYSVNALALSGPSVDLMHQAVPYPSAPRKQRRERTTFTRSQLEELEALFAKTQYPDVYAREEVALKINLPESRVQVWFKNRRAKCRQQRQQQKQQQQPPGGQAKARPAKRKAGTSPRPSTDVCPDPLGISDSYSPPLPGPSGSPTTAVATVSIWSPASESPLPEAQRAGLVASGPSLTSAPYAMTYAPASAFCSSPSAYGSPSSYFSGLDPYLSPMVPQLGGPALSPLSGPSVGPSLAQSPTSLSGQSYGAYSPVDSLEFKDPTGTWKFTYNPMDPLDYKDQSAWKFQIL

For TCAGCT, the binding signal in test [1] is 1.04 fold enrichment (6-mer frequency, TF over GST control); in test [2] it was 1.39 fold enrichment (6-mer frequency, TF over GST control); in test [3] it was 1.14 fold enrichment (6-mer frequency, TF over GST control).
With GATGGG, the binding signal in test [3] is 1 fold enrichment (6-mer frequency, TF over GST control); in test [4], 1.08 fold enrichment (6-mer frequency, TF over GST control).
Turning to CGCTAA, the binding signal in test [2] is 1.34 fold enrichment (6-mer frequency, TF over GST control).
For AGAACA, the binding signal is 1.22 fold enrichment (6-mer frequency, TF over GST control) in test [2] and 1.03 fold enrichment (6-mer frequency, TF over GST control) in test [4].
For the sequence GCCGCT, the binding signal is 1.12 fold enrichment (6-mer frequency, TF over GST control) in test [1]; 1.05 fold enrichment (6-mer frequency, TF over GST control) in test [5]; 1.02 fold enrichment (6-mer frequency, TF over GST control) in test [2]; 1.09 fold enrichment (6-mer frequency, TF over GST control) in test [3]; 1.03 fold enrichment (6-mer frequency, TF over GST control) in test [6].
On to TAGTTG, for which the binding signal in test [2] was 1.03 fold enrichment (6-mer frequency, TF over GST control).
As for TAAGTC, the binding signal in test [2] was 1.79 fold enrichment (6-mer frequency, TF over GST control); in test [4], 1.01 fold enrichment (6-mer frequency, TF over GST control).
On to CGCCAT, for which the binding signal is 1.08 fold enrichment (6-mer frequency, TF over GST control) in test [1] and 1.03 fold enrichment (6-mer frequency, TF over GST control) in test [6].
On to GTTTGC, for which the binding signal in test [1] was 1.03 fold enrichment (6-mer frequency, TF over GST control); in test [3], 1.08 fold enrichment (6-mer frequency, TF over GST control); in test [6], 1.07 fold enrichment (6-mer frequency, TF over GST control).
Regarding GTCACG, the binding signal in test [1] is 1.05 fold enrichment (6-mer frequency, TF over GST control); in test [4], 1.02 fold enrichment (6-mer frequency, TF over GST control).
For the sequence TCAGAT, the binding signal in test [1] is 1.08 fold enrichment (6-mer frequency, TF over GST control); in test [2], 1.45 fold enrichment (6-mer frequency, TF over GST control); in test [3], 1.02 fold enrichment (6-mer frequency, TF over GST control); in test [4] it was 1.07 fold enrichment (6-mer frequency, TF over GST control); in test [6], 1 fold enrichment (6-mer frequency, TF over GST control).
TCTGGA: the binding signal was 1.01 fold enrichment (6-mer frequency, TF over GST control) in test [1]; 1.08 fold enrichment (6-mer frequency, TF over GST control) in test [5]; 1.72 fold enrichment (6-mer frequency, TF over GST control) in test [2].
As for CACCTA, the binding signal in test [1] was 1.03 fold enrichment (6-mer frequency, TF over GST control).
In the case of GATCCA, the binding signal was 1.07 fold enrichment (6-mer frequency, TF over GST control) in test [5]; 1.23 fold enrichment (6-mer frequency, TF over GST control) in test [2]; 1.09 fold enrichment (6-mer frequency, TF over GST control) in test [3]; 1.17 fold enrichment (6-mer frequency, TF over GST control) in test [4]; 1.03 fold enrichment (6-mer frequency, TF over GST control) in test [6].
Take GGTTCT: the binding signal in test [4] is 1.01 fold enrichment (6-mer frequency, TF over GST control); in test [6], 1.01 fold enrichment (6-mer frequency, TF over GST control).
In the case of ACCACG, the binding signal in test [1] was 1.01 fold enrichment (6-mer frequency, TF over GST control); in test [5] it was 1.05 fold enrichment (6-mer frequency, TF over GST control); in test [4], 1.06 fold enrichment (6-mer frequency, TF over GST control); in test [6], 1.02 fold enrichment (6-mer frequency, TF over GST control).
CGCAAC: the binding signal in test [5] is 1.07 fold enrichment (6-mer frequency, TF over GST control); in test [4], 1.03 fold enrichment (6-mer frequency, TF over GST control); in test [6] it was 1.01 fold enrichment (6-mer frequency, TF over GST control).
In the case of ACAGCC, the binding signal in test [5] is 1.02 fold enrichment (6-mer frequency, TF over GST control); in test [3], 1.03 fold enrichment (6-mer frequency, TF over GST control); in test [4], 1.02 fold enrichment (6-mer frequency, TF over GST control); in test [6] it was 1.03 fold enrichment (6-mer frequency, TF over GST control).
For CGCGAT, the binding signal in test [1] was 1.09 fold enrichment (6-mer frequency, TF over GST control); in test [2], 1.1 fold enrichment (6-mer frequency, TF over GST control); in test [3], 1.07 fold enrichment (6-mer frequency, TF over GST control); in test [4], 1.05 fold enrichment (6-mer frequency, TF over GST control); in test [6], 1.04 fold enrichment (6-mer frequency, TF over GST control).
For GCACCT, the binding signal in test [1] is 1.05 fold enrichment (6-mer frequency, TF over GST control); in test [5], 1.04 fold enrichment (6-mer frequency, TF over GST control); in test [4] it was 1.09 fold enrichment (6-mer frequency, TF over GST control).
For GGTAAC, the binding signal in test [1] was 1.02 fold enrichment (6-mer frequency, TF over GST control); in test [5], 1.05 fold enrichment (6-mer frequency, TF over GST control); in test [3], 1.02 fold enrichment (6-mer frequency, TF over GST control); in test [6], 1.02 fold enrichment (6-mer frequency, TF over GST control).
For TCGCGT, the binding signal in test [1] was 1 fold enrichment (6-mer frequency, TF over GST control).
With CGTTGC, the binding signal in test [5] is 1.11 fold enrichment (6-mer frequency, TF over GST control); in test [3], 1.2 fold enrichment (6-mer frequency, TF over GST control); in test [4] it was 1.18 fold enrichment (6-mer frequency, TF over GST control); in test [6], 1.03 fold enrichment (6-mer frequency, TF over GST control).
Regarding TACAGC, the binding signal was 1.01 fold enrichment (6-mer frequency, TF over GST control) in test [5]; 1.07 fold enrichment (6-mer frequency, TF over GST control) in test [2]; 1.1 fold enrichment (6-mer frequency, TF over GST control) in test [3]; 1.07 fold enrichment (6-mer frequency, TF over GST control) in test [6].
For the sequence CATTGC, the binding signal in test [1] was 1.05 fold enrichment (6-mer frequency, TF over GST control); in test [5], 1.04 fold enrichment (6-mer frequency, TF over GST control); in test [3], 1.17 fold enrichment (6-mer frequency, TF over GST control).
For the sequence TGGCCA, the binding signal in test [1] was 1.05 fold enrichment (6-mer frequency, TF over GST control); in test [5] it was 1.13 fold enrichment (6-mer frequency, TF over GST control); in test [3] it was 1.07 fold enrichment (6-mer frequency, TF over GST control).
For GATACA, the binding signal in test [1] was 1.01 fold enrichment (6-mer frequency, TF over GST control); in test [3], 1.05 fold enrichment (6-mer frequency, TF over GST control); in test [4] it was 1.24 fold enrichment (6-mer frequency, TF over GST control); in test [6], 1 fold enrichment (6-mer frequency, TF over GST control).
For ACTGTC, in test [1], the binding signal is 1 fold enrichment (6-mer frequency, TF over GST control).
On to CGTACG, for which the binding signal in test [4] was 1.02 fold enrichment (6-mer frequency, TF over GST control).
As for TTGACG, the binding signal in test [1] was 1.04 fold enrichment (6-mer frequency, TF over GST control); in test [5], 1.1 fold enrichment (6-mer frequency, TF over GST control); in test [2], 1.01 fold enrichment (6-mer frequency, TF over GST control); in test [3], 1.08 fold enrichment (6-mer frequency, TF over GST control); in test [6] it was 1.07 fold enrichment (6-mer frequency, TF over GST control).
